For 62 compounds, induction results are on record in PubChem BioAssay AID940 (Emory University Molecular Libraries Screening Center, 2007).

The structures appear in SMILES notation. Screen size: about 260,000 compounds; about 2,200 (0.85%) were called active.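 The calls were made as follows: active = compounds whose cAMP rise, as percent of the full-agonist control response, exceeds 60; inactive = the rest.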 What follows is part of a selection rich in actives, with near analogues and random picks from the rest.

In the test the target is Prostaglandin E2 receptor EP2 subtype (Homo sapiens) (UniProt P43116). As to the kind of experiment: modulation of human EP2 prostaglandin signaling – cell-based, HTRF cAMP, PGE2 stimulation, primary screen (AID 940).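 Also: rat C6 glioma line stably carrying human EP2 under a CMV promoter; the protocol text gives 20 µM as final concentration; 100% = response of wells given 1 µM PGE2.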 Particulars: EP2-expressing cells, cAMP HTRF FRET, PGE2 co-stimulation; at 25 µM; active compounds read high. In general terms: TR-FRET usually uses a lanthanide donor and a delayed reading to cut background.
Chain of Prostaglandin E2 receptor EP2 subtype (Homo sapiens) (P43116 whole entry, looked up): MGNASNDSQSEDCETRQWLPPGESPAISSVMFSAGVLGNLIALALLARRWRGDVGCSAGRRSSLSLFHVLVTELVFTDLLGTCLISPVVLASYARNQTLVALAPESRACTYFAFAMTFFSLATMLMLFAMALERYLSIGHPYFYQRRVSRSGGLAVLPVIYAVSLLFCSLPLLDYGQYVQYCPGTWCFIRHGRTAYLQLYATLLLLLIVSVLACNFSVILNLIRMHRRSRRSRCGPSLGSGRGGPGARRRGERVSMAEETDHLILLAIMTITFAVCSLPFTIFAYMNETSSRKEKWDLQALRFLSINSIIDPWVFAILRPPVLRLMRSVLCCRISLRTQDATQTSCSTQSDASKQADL
`NC(=O)COc1ccc(C23CC4CC(CC(C4)C2)C3)cc1`: the induction was 87.8% (active). The figure for `CC(=O)c1ccc(S(=O)(=O)N2CCC(n3c(C)nc4cc(F)ccc43)CC2)cc1` is -40.5% (inactive). Then `CCOC(=O)c1c(C2CC2)csc1NC(=O)CSCc1c(C)noc1C`, with 75.9% (active); and `CN(C)CCCn1c(SCCN2C(=O)c3ccccc3C2=O)nc2ccccc2c1=O`, with -26% (inactive); and `COC(=O)CSc1nc(C2CC2)nc2ccccc12`, with 4.21% (inactive). Then `Cc1ccc(C)c(NC(=O)c2ccc3nccnc3c2)c1`, with -54% (inactive); and `O=C(N1CCC(n2nnc3ccccc3c2=O)CC1)C1(c2ccccc2)CCCC1`, with -7.6% (inactive). Take `CCN(CC)c1nc2c(c(=O)n(C)c(=O)n2C)n1Cc1ccc(C)cc1`: the induction is -126% (inactive). The figure for `COc1ccc(C)cc1N(CC(=O)NC1CCCC1)C(=O)c1snc(C(N)=O)c1N` is -63.9% (inactive); for `COc1ccc(C2CC(c3cccs3)=NN2c2ccc(F)cc2)cc1OC` (configuration not stated) it is 13.2% (inactive); for `OC[C@H]1O[C@@H](n2cnc3c(N[C@H]4CC5CCC4C5)ncnc32)[C@H](O)[C@@H]1O` (some centres not stated) it is 0.16% (inactive). Then `Cc1nn2c(NCc3cccnc3)c3c(nc2c1-c1cccs1)CCC3`, with -40.8% (inactive); and `FC(F)(F)c1cccc(-c2cc3ccccc3nc2N2CCCC2)c1`, with 65.5% (active). On to `CCN1CCN(c2c(Cl)cccc2NC(=O)c2ccc(Br)o2)CC1`, for which the induction is 74.4% (active). The figure for `CCC(C)OC(=O)C(C)n1cnc2sc(C(=O)Nc3ccccc3OC)c(C)c2c1=O` (configuration not stated) is -16.1% (inactive); for `CCCc1cc(-c2n[nH]c(=S)n2Cc2ccccc2)cs1` it is 87.8% (active); for `CCOC(=O)C1CCN(C(=O)Nc2c[nH]c3ccc(OC)nc3c2=O)CC1` it is -39.3% (inactive). The figure for `COc1cccc(C2(NC(=O)c3cccc(N4CCCCS4(=O)=O)c3)CCCC2)c1` is -5.04% (inactive); for `CCn1c(SCC(=O)Nc2ccc(C(=O)OC)cc2)nnc1-c1cccnc1` it is -7.67% (inactive). As for `COc1cccc(NC(=O)c2ccccc2SC)c1`, the induction is 61.4% (active). The figure for `COc1cccc(CN2CCN(C(=O)CCn3nnc4ccccc43)[C@@H](C)C2)c1` is -13.9% (inactive); for `Cc1c(CN(C)C(=O)CSc2nc(-c3cccs3)cc(C(F)(F)F)n2)cnn1C` it is 9.94% (inactive). The figure for `Cc1cc(NC(=O)CSc2nnc3c4c5c(sc4nc(C(C)C)n23)CCCC5)no1` is 0.87% (inactive). Then `CC(=O)c1c(-c2ccccc2)c2ccccc2[nH]c1=O`, with 7.65% (inactive); and `CCCc1nc(SCC(=O)N2CCCC2)c2c(C)c(C)sc2n1`, with 1.9% (inactive); and `CC1Cc2ccccc2N1C(=O)c1cc2sccc2n1Cc1ccccc1` (configuration not stated), with 54.1% (inactive). Take `Cc1cc(C)cc(NS(=O)(=O)c2ccc(Oc3ncc(C(F)(F)F)cc3Cl)cc2)c1`: the induction was 57.5% (inactive). Take `CCOC(=O)C1=C(CN2CCc3ccccc32)NC(=O)NC1c1cccc([N+](=O)[O-])c1` (configuration not stated): the induction is 64.5% (active). Then `CCOc1ccc2nc(Nc3nc(C)c(C(C)=O)c(C)n3)nc(C)c2c1`, with -18.1% (inactive); and `CCn1c(SCC(=O)Nc2ccc(C)cc2C)nnc1C(C)C`, with -31.6% (inactive); and `Cc1cnc(C(=O)NC(C)c2nc(-c3ccncc3)n[nH]2)cn1` (configuration not stated), with -35.1% (inactive). Regarding `O=c1[nH]c2ccc(S(=O)(=O)N3CCCC(c4ccccc4)C3)cc2[nH]1` (configuration not stated), the induction was -114% (inactive). The figure for `COc1nc(C)c(CC(=O)Nc2ccc3[nH]c4c(c3c2)CCCC4)c(OC)n1` is -85% (inactive); for `CCOC(=O)N1CCN(CC(=O)Nc2cc(C)nn2-c2nc3ccccc3s2)CC1` it is 32.4% (inactive). The figure for `COc1ccc(C2(NCc3ccccc3-n3cccn3)CC2)cc1` is 7.61% (inactive). For the compound `O=C(CSc1nc2ccccc2c(=O)n1Cc1ccco1)Nc1ccccc1Cl`, the induction is 67.4% (active).

For `CCN1c2ncccc2C(=O)NC12CCN(C(=O)c1cccc3c1C(=O)N(C)C3)CC2`, the induction was -5.04% (inactive). Then `Cc1ccc(Nc2ccc(C(N)=O)cc2[N+](=O)[O-])cc1`, with -57.7% (inactive). For `O=Cc1ccc(Oc2cccc(C(F)(F)F)c2)nc1`, the induction was 16.6% (inactive). For `CCn1nnnc1SCC(=O)Nc1cccc(C(C)=O)c1`, the induction is -7.36% (inactive). Consider `S=C1Nc2cc(Cl)ccc2Sc2ccccc21`, for which the induction was 11.7% (inactive).

In the case of `CCc1cc(-c2n[nH]c(=S)n2CC(C)C)cs1`, the induction was -1.28% (inactive).

Consider `Cc1ccc2cc(C#N)c(SCC(=O)Nc3cccc(C)c3C)nc2c1`, for which the induction was -15.3% (inactive). `Cc1ccc(N(C(=O)Cn2nnc3ccccc32)C(C(=O)NC2CCCC2)c2ccsc2)cc1` (configuration not stated): the induction was 20.6% (inactive). Regarding `CC(C)(C)Oc1ncc(Br)c(OC(C)(C)C)n1`, the induction is 31.4% (inactive).

For `COc1cccc(-c2nc3cc(C)ccc3o2)c1`, the induction was 3.47% (inactive). In the case of `CN1CC(c2ccccc2)C2(CCN(Cc3ccccc3)CC2)C1` (configuration not stated), the induction was -9.74% (inactive). For `CCOC(=O)C(C)n1nc(-c2ccccc2)c2ccccc2c1=O` (configuration not stated), the induction was 49.3% (inactive). In the case of `COC(=O)c1sccc1NC(=O)CCC1CCCC1`, the induction is 11.9% (inactive).

Take `CCCCCCn1c(SCC(=O)c2ccccc2)nc2c1c(=O)[nH]c(=O)n2C`: the induction was -0.64% (inactive). Then `O=C(CSc1nnc(-c2ccccc2)o1)N1CCOCC1`, with 1.42% (inactive); and `CCn1c(COc2ccc(OC)cc2)nnc1SC(C)C(=O)Nc1ccccc1C` (configuration not stated), with 28.9% (inactive); and `c1ccc(C(c2nnnn2C2CCCCC2)N2CCc3ccccc3C2)cc1` (configuration not stated), with 68.5% (active). Take `CC1=CC(C)(C)N(C(=O)CSc2nccn2C)c2cc(C)ccc21`: the induction was 43.9% (inactive).

As to `C/C(Cl)=C\CSc1nc(N2CCOCC2)c2c(c1C#N)CC(C)(C)OC2`, the induction is 67.7% (active). `COC(=O)CSc1nc2ccccc2c(=O)n1Cc1ccccc1`: the induction was 47.6% (inactive). Then `O=c1c2ccccc2c(-c2ccc(Br)cc2)nn1Cc1ccccc1`, with 71.6% (active).

Regarding `O=C(c1ccn[nH]1)N1CCn2cc(C(F)(F)F)nc2C1`, the induction is -3.08% (inactive). Regarding `Cc1cc(C)c2cc(C(c3nnnn3C(C)(C)C)N3CCCc4ccccc43)c(=O)[nH]c2c1` (configuration not stated), the induction is 26.2% (inactive). Then `CN1c2ncccc2C(=O)NC12CCN(C(=O)Cn1ncc3ccccc3c1=O)CC2`, with -10.6% (inactive). The figure for `CC(C)n1c(=O)oc2cc(S(=O)(=O)N3CCCC(C(N)=O)C3)ccc21` (configuration not stated) is -51.2% (inactive); for `CCSc1nnc(-c2cc3c(s2)-c2ccccc2CC3)o1` it is 63.3% (active).
